The text below walks through data of PubChem BioAssay (NCATS).

Inconclusive results are not listed. Where a call stands in place of a potency, no number is given. Active and inactive are the calls of the source. The call rests on the fitted dose curve; in most records, active means well fitted inhibition curve with a large enough effect; inconclusive means small, poorly fitted or top-dose-only effect; inactive means flat fitted curve, though single readings scatter. Where a SMILES comes first, the peptide text is derived from it. The star is where a group is joined. AMC = Cc1cc(=O)oc2cc(N*)ccc12; Cbz = O=C(OCc1ccccc1)*

A short description of this assay: P-glycoprotein substrates identified in KB-8-5-11 adenocarcinoma cell line, qHTS therapeutic library screen (AID 1346987). Further: nearly all actives have a fitted effect of over 65% in size. Conditions: KB-8-5-11 (P-gp overexpressing) viability, CellTiter-Glo, 72 h; series mostly up to 44.5 µM. The procedure, abridged: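 KB-8-5-11: colchicine-selected sub-line of KB-3-1 over-expressing P-gp; assay medium lacked colchicine. 72 h drug exposure at 37 degree C, CellTiter-Glo.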
Turning to `COc1cc(O)c2c(c1)C1(OC2=O)C(C)=CC(=O)C1O` (stereo not given), the Potency result is “inactive”.

On to `O=C(O)Cc1cn([C@@H]2O[C@H](CO)[C@@H](O)[C@H](O)[C@H]2O[C@@H]2O[C@H](CO)[C@@H](O)[C@H](O)[C@H]2O)c2ccccc12`, for which the Potency entry was “inactive”.

Consider `CC(=O)OC1C(O)/C(C)=C\C2C(OC(=O)c3ccccc3)C(C)CC2(OC(C)=O)C(OC(C)=O)C(C)/C=C/C(C)(C)C1OC(C)=O` (stereo not given), for which the Potency entry is “inactive”.

Turning to `CCCCOc1nc(N)c2c(n1)N(Cc1cccc(CN3CCCC3)c1)CC(=O)N2`, the Potency result was “inactive”.

Consider `CC1=C2CC3C(CCC3(C)O)C(C)(O)CC2OC1=O` (stereo not given), for which the Potency result was “inactive”.

For the molecule `CC(O)C/C=C/C=C/C(=O)OC1C=C2COC(=O)C2(O)C2(C)CCCC(C)(C)C12` (stereo not given), the Potency entry was “inactive”.

With `CC(C)(OC1OC(CO)C(O)C(O)C1O)C1CCC(O)(CO)C2CC(=O)C(C)(O)C2C1` (stereo not given), the Potency entry was “inactive”.

Turning to `CC(C)(O)[C@@H]1CC[C@]2(CO)[C@@H](O)CC[C@](C)(O)[C@H]2[C@@H]1O[C@@H]1O[C@H](CO)[C@@H](O)[C@H](O)[C@H]1O`, the Potency entry was “inactive”.

For the molecule `Cc1cc(=O)oc2cc(NC(=O)[C@H](CCC(=O)O)NC(=O)[C@H](CC(C)C)NC(=O)[C@H](CC(C)C)NC(=O)OCc3ccccc3)ccc12` (Cbz-Leu-Leu-Glu-{AMC}), the Potency entry was “inactive”.

With `CC(=O)C1CCC(=O)N1Cc1ccccc1` (stereo not given), the Potency result is “inactive”.

On to `CC(C)c1ccc2c(c1)CCC1[C@](C)(C(=O)O)CCC[C@]21C` (stereo not given in full), for which the Potency result is “inactive”.

In the case of `CC1(C)CC[C@]2(C(=O)O)CC[C@]3(C)C(=CCC4[C@@]5(C)C[C@@H](O)[C@H](O)[C@](C)(CO)C5CC[C@]43C)[C@@H]2[C@@H]1O` (stereo not given in full), the Potency result is “inactive”.

Turning to `CC1=C2CC(=O)C(C)CC/C=C(\C)CC2(O)OC1=O` (stereo not given), the Potency entry was “inactive”.

In the case of `CCC(C)C1NC(=O)C2C(C)CCN2C(=O)C(CC(O)CO)OC(=O)CCNC(=O)C(C)N(C)C(=O)C(C(C)C)N(C)C1=O` (stereo not given), the Potency entry was “inactive”.

With `O=C(O)[C@H]1Cc2ccccc2CN1`, the activity change, negative = cytotoxicity is 6.15% [at 5.11 µM] (inactive).

In the case of `O=C(O)c1ccncc1Nc1nn(CCN2CCC(F)(F)CC2)c2ccc(F)cc12`, the Potency entry was “inactive”.

Take `CCNC(=O)C1CC(F)(c2ccc(CN3CCCC3)c(F)c2)C1` (stereo not given): the Potency entry was “inactive”.

On to `C/C=C1\[C@H](O[C@@H]2O[C@H](CO)[C@@H](O)[C@H](O)[C@H]2O)OC=C(C(=O)O)[C@H]1CC(=O)OCCc1ccc(O)cc1`, for which the Potency result is “inactive”.

Take `C[C@H]1[C@H](C)C[C@@H](C(=O)O)C2CC[C@]3(C)C(=CC[C@@H]4[C@@]5(C)CC[C@H](O)C(C)(C)[C@@H]5CC[C@]43C)[C@@H]21` (stereo not given in full): the Potency result is “inactive”.

As to `COC(=O)C1C(c2ccc(O)cc2)C(C(=O)O)C1c1ccc(O)cc1` (stereo not given), the Potency result was “inactive”.

`CCC/C=C1\OC(=O)C2=C1CCC(O)C2O` (stereo not given): the Potency result was “inactive”.

With `O=C(OCC1=C[C@@H](O)[C@@H]2C=CO[C@@H](O[C@@H]3O[C@H](CO)[C@@H](O)[C@H](O)[C@H]3O)[C@H]12)c1ccc(O)cc1`, the Potency entry was “inactive”.

With `COc1cc(CO)ccc1O[C@@H]1O[C@H](CO)[C@@H](O)[C@H](O)[C@H]1O`, the Potency entry was “inactive”.

As to `CCCC(C(=O)O)c1c(C)nc2ccc(Cl)cc2c1-c1ccccc1` (stereo not given), the Potency entry was “inactive”.

For `COc1ccc([C@H]2OC[C@H]3[C@@H]2CO[C@@H]3c2ccc(O[C@@H]3O[C@H](CO)C(O)[C@H](O)[C@H]3O)c(OC)c2)cc1OC` (stereo not given in full), the Potency entry was “inactive”.

In the case of `COc1cc(C(CO)C(OC2OC(CO)C(O)C(O)C2O)c2ccc(O)c(OC)c2)ccc1O` (stereo not given), the Potency result was “inactive”.

Turning to `CCC(C)/C=C(C)/C=C/C1=CC2=CC(=O)C(C)(O)C(OC(C)=O)C2CO1` (stereo not given), the Potency entry is “inactive”.

`O=C(O)c1ccnc2cc(-c3nc4ccccc4n3CCN3CCCCC3)sc12`: the Potency entry was “inactive”.

As to `C[C@@H]1CCC2C(C)(C)[C@H](O)[C@H](O)C[C@]2(C)[C@@]12Cc1c(O)cc3c(c1O2)CN(CCCC(=O)O)C3=O` (stereo not given in full), the Potency entry is “inactive”.

Turning to `CCOC(=O)c1ccc(NC2CCCCC2)c(N)c1`, the Potency result was “inactive”.
